# From PubChem BioAssay AID504465 (National Center for Advancing Translational Sciences (NCATS), 2011)
# Hit rate of the full screen: of about 2,100 compounds, about 210 (10%) were called active. Another 53% or so got no clear call; they are omitted. The list shows a part of the results. Unmarked numbers belong to inactive results. The call rests on the fitted dose curve; in most records, active means well fitted inhibition curve with a large enough effect; inconclusive means small, poorly fitted or top-dose-only effect, or effect the other way; inactive means no such curve, though single readings can be large or run the other way.
# Experiment: IN Cell qHTS Assay for Inhibitors of the mTORC1 Signaling Pathway in MEF (Tsc2-/-, p53-/-) Cells: Sytravon; further: nearly all actives have a fitted effect of over 60% in size
# Conditions: phospho-rpS6 immunofluorescence, 24 h; series mostly up to 38.3 µM; activity, negative = inhibition: at the top concentration
# Summary of the method: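 Immunofluorescence of rpS6 phosphorylation (Ser235/236) in mouse embryonic fibroblasts lacking Tsc2 and p53, after 24 h compound exposure; Hoechst-normalized signal imaged, each well scored as % active cells relative to rapamycin (7.5 nM) and DMSO controls.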
# Potency means the concentration at half of the fitted maximal effect.
Structure (SMILES),"activity, negative = inhibition [%]",Potency
Cc1ccc(CCNC(=O)c2c3c(nc4ccccc24)C(=O)N(C2CCCCC2)C3)cc1,-5.87,–
Cc1ccc(S(=O)(=O)Nc2cccc(-c3ccc(N4CCC(C)CC4)nn3)c2)s1,1.3,–
CCCCOc1cccc(C(=O)N2CCN(CCc3ccncc3)CC2)c1,-60.4,–
COc1ccc(N2CCN(CC(O)COc3ccc(C)c(C)c3)CC2)cc1 (stereo not given),0,–
CCOc1ccc(N2C(=O)c3[nH]nc(-c4ccc(OC)cc4)c3C2c2cccs2)cc1 (stereo not given),-0.625,–
COc1ccc(NC(=O)c2c(C)oc3ccc(O)c(CN4CCC(C)CC4)c23)cc1Cl,–,13.1 µM (active)
COC(=O)c1c(NC(=O)c2ccc(S(=O)(=O)N3CCCCC3)cc2)sc2c1CCN(C)C2,-14,–
CCCCN1C(=O)C(O)(c2c(C)[nH]c3ccccc23)c2cc(Br)ccc21 (stereo not given),-16.3,–
COc1cc(NC(=O)c2cccc(F)c2)ccc1NC(=O)c1cc2ccccc2o1,–,16.5 µM (active)
O=c1c2ccccc2n(Cc2c(F)cccc2Cl)c(=O)n1Cc1ccccc1,15.6,–
COc1ccc(OC)c(NC(=O)c2c(NCc3ccc(OC)c(OC)c3)sc3c2CCC(C)C3)c1 (stereo not given),0,–
Cc1ccc2c(CNCCc3ccc(Cl)cc3)c(C(=O)O)n(Cc3ccc(F)cc3)c2c1,-16.1,–
CC1C(=O)N2CCCc3cc(S(=O)(=O)Nc4ccc(Br)cc4F)cc1c32 (stereo not given),–,14.7 µM (active)
Cc1cccc(Cn2c(=O)n(CCCC(=O)NCc3ccccc3Cl)c(=O)c3ccccc32)c1,-5.71,–
CC(C)c1ccc(NC(=O)C2Cc3ccccc3N2C(=O)c2ccccc2)cc1 (stereo not given),-4.76,–
Cc1nc2nncn2c(NCc2ccc(Cl)cc2)c1C,-6.25,–
COc1ccc(CCNC(=O)c2cc3n(n2)CCCN(Cc2ccc(C)cc2)C3=O)cc1OC,-1.23,–
O=S(=O)(c1ccc(-c2csc(=Nc3ccc(OC(F)(F)Cl)cc3)n2CCCO)cc1)N1CCCC1,–,1.85 µM (active)
COc1ccc(-n2ncc3c(NCCCOC(C)C)ncnc32)cc1,-3.87,–
COc1ccc(N2CCN(C(=O)CSCc3ccc(C)cc3)CC2)cc1,6.25,–
COc1ccc(C(=O)c2cn(Cc3cccc(C)c3)c3cc4c(cc3c2=O)OCO4)cc1,23.3,–
CC1CCCN(CCCNC(=O)c2cc(Sc3ccc(F)cc3)nc3ccccc23)C1 (stereo not given),6.25,–
CCC1CN(C(=O)NCc2ccccc2)c2cc(C)ccc2O1 (stereo not given),-10.1,–
CCN1CCc2c(sc(NC(=O)c3ccc(S(=O)(=O)N4CCCC(C)C4)cc3)c2C(=O)OC)C1 (stereo not given),6.25,–

Structure (SMILES),"activity, negative = inhibition [%]",Potency
COc1ccc(C2(Nc3cccc(C(=O)O)c3C)C(=O)c3ccccc3C2=O)cc1,-0.529,–
N=c1n(CCN2CCCCC2)c2ccccc2n1CC(O)COc1ccc(Cl)cc1Cl (stereo not given),–,2.61 µM (active)
CC(C)CC(=O)Nc1cc(-c2ccccc2F)nn1-c1ccccc1,18,–
Oc1ccccc1-c1nc(-c2cccs2)c(-c2cccs2)[nH]1,-1.5,–
CCOc1ccc(-n2nc(CO)c(C(=O)NCc3cccs3)n2)cc1,-14,–
CCn1ccc2cc(S(=O)(=O)N3CCCN(C(=O)NCC(C)C)CC3)ccc21,-7.24,–
COc1ccc(C2c3c(-c4ccccc4O)n[nH]c3C(=O)N2CCc2ccccc2)cc1 (stereo not given),-21.4,–
CCOC(=O)CSc1nc(-c2ccccc2)cc(C(F)(F)F)c1C#N,–,9.27 µM (active)
CCCCOc1cccc(C2c3c(-c4cc(C)ccc4O)n[nH]c3C(=O)N2CCOC)c1 (stereo not given),-12.8,–
CCN1CCOC(=O)C1CC(=O)Nc1ccc(C)c(Cl)c1 (stereo not given),-10.3,–
CCOc1ccc(CNC(=O)C2CCN(S(=O)(=O)c3ccc4c(ccn4C)c3)CC2)cc1,0.0324,–
COc1ccc(Nc2cc(C(=O)NCCCN(C)Cc3ccccc3)c3ccccc3n2)cc1OC,0,–
Cc1oc2ccc(O)c(CN(C)Cc3ccccc3)c2c1C(=O)Nc1ccccc1,-8.08,–
COc1cc(NC(=O)Cn2nc(C(F)(F)F)c3c2CCCC3)c(OC)cc1Cl,-24,–
CCS(=O)(=O)c1oc(-c2ccc(F)cc2)nc1S(=O)(=O)c1ccccc1,–,0.208 µM (active)
CCN(CC)CCn1c(=N)n(CCOc2ccccc2Cl)c2ccccc21,–,3.69 µM (active)
Cc1ccc(CN2C(=O)c3ccccc3Sc3ccc(C(=O)NCCCN4CCOCC4)cc32)cc1,–,16.5 µM (active)
COc1ccc(CNC(=O)C2CCN(S(=O)(=O)c3ccc(C)cc3)CC2)cc1,-9.16,–
CC(C)CN(CC(C)C)S(=O)(=O)c1ccc(C(=O)Nc2sc3c(c2C(N)=O)CC(C)(C)NC3(C)C)cc1,6.25,–
Cc1cc(C)c(Nc2ncnc3c2cnn3C)c(C)c1,6.25,–
CCOC(=O)Cn1c(=O)c2c(nc(N3CCOCC3)n2Cc2ccccc2)n(C)c1=O,–,8.26 µM (active)
COc1ccccc1N1CCN(C(=O)c2nc(SC)ncc2Cl)CC1,-10.7,–
Cc1cccc(-c2noc(CNC(=O)c3ccc(C)cc3C)n2)c1,-7.27,–
O=C(Cn1c(-c2cccs2)cc2ccccc21)NCCCN1CCN(c2ccc(F)cc2)CC1,–,14.7 µM (active)

Structure (SMILES),"activity, negative = inhibition [%]",Potency
O=C(Nc1ccc(Br)cc1)c1ccc(F)c(S(=O)(=O)N2CCc3ccccc32)c1,6.25,–
Cc1ccccc1Cn1c(CN2CCC(C(=O)NCCN(C)C)CC2)cc2ccccc21,–,11.7 µM (active)
CC(=O)N1CCc2cc(CNS(=O)(=O)c3cccs3)ccc21,21.8,–
CCOC(=O)c1cc(S(=O)(=O)NCc2ccc(OC)cc2)[nH]n1,-9.55,–
O=C(Nc1cc(Cl)ccc1Cl)c1cc(S(=O)(=O)NCCc2ccccc2)ccc1F,6.25,–
O=C(CC1(O)C(=O)N(CCc2ccccc2)c2ccc(Br)cc21)c1ccccc1O (stereo not given),–,20.7 µM (active)
CCC(C(=O)N1CCN(c2cc(Cl)ccc2C)CC1)n1nc(C)c2sc3ccccc3c2c1=O (stereo not given),-11.9,–
CCC1=Nc2cc(C(=O)NCc3ccccc3Cl)ccc2Sc2ccc(C)cc21,0,–
CC(C)c1ccc(NC(=O)c2cc(S(=O)(=O)NCCC3=CCCCC3)ccc2F)cc1,6.25,–
CC1=C(C(=O)Nc2ccccc2C)C(c2cccs2)n2nc(SCc3ccccc3)nc2N1 (stereo not given),-100,–
Cc1cc(C)cc(NC(=O)C(=O)NCC(c2ccc3c(c2)OCO3)N2CCN(C)CC2)c1 (stereo not given),3.7,–
CCc1nn(CC(=O)NCc2ccccc2Cl)c(=O)c2cccn12,–,3.29 µM (active)
CCc1ccc(-n2nc(C)c3c(C(=O)Nc4cc(OC)cc(OC)c4)cc(C)nc32)cc1,-0.926,–
COc1ccc(N2C(=O)CCSC23C(=O)N(Cc2ccc(F)cc2)c2ccccc23)cc1Cl (stereo not given),-17.3,–
COc1ccc(-c2nnc(SCc3cc(=O)c4cc(C)cc(C)c4[nH]3)n2C)cc1,–,18.5 µM (active)
COc1ccc(C(=O)CC2(O)C(=O)N(Cc3cccc(C(F)(F)F)c3)c3ccccc32)cc1 (stereo not given),–,4.65 µM (active)
CC(C)(C)c1ccc(C2NC(=O)c3n[nH]c(-c4cccs4)c32)cc1 (stereo not given),-100,–
O=C(Nc1ccc(F)c(F)c1)c1cc(S(=O)(=O)N2CCc3ccccc32)ccc1F,6.25,–
CCCOC(=O)c1cccc(NC(=O)c2c(-c3ccccc3Cl)noc2C)c1,0.806,–
Cc1ccc(C(=O)n2nc(C)c(S(=O)(=O)N3CCCCCC3)c2C)cc1,0.537,–
COc1ccc(CNCCC(c2ccc(C)cc2)c2ccco2)cc1 (stereo not given),-100,–
CCOc1ccc(CCNC(=O)c2cc3c(-c4ccccc4F)nn(C)c3s2)cc1,19.4,–
CSc1ccc(CCNS(=O)(=O)c2cc(-c3cc(C)no3)ccc2C)cc1,1.3,–
Cc1cccc(NC(=O)c2oc3ccc(S(=O)(=O)N4CCC5(CC4)OCCO5)cc3c2C)c1C,6.25,–

Structure (SMILES),"activity, negative = inhibition [%]",Potency
COC(=O)CN1C(=O)C(O)(CC(=O)c2ccc(F)cc2)c2ccccc21 (stereo not given),-21.4,–
COc1ccc(CNC(=O)CCCN2C(=O)CSc3c2c(C)nn3-c2ccccc2)cc1,-4.75,–
COC(=O)c1ccc(C2C=C(c3ccc(Cl)cc3)Nc3nc4ccccc4n32)cc1 (stereo not given),0,–
Cc1cc(=O)n(CC(=O)N2CCN(c3ccccc3F)CC2)c2c1c(C)nn2C,-5.56,–
COCCn1c(=O)[nH]c2cc(C(=O)N3CCN(c4ccc(Cl)cc4)CC3)ccc2c1=O,29.5,–
COc1cc(NS(=O)(=O)c2cc(Br)cc3c2N(C(=O)C2CC2)CC3)cc(OC)c1,0,–
CCOc1ccccc1CNC(=O)CCn1c(=O)c2cccn2c2ccc(F)cc21,-5.8,–
Cc1ccc(-c2cc(C(=O)N3CCN(c4ccccc4)CC3)c3ccccc3n2)cc1C,-15.7,–
COc1ccccc1N1CCN(S(=O)(=O)c2ccc(-n3cnnn3)cc2)CC1,-7.47,–
Cc1cccc(CN2CCC(CNc3ncnc4onc(-c5ccc(Cl)cc5)c34)CC2)c1,–,7.36 µM (active)
CC(C)CCNC(=O)c1cccc(Nc2nc3ccccc3n3nnnc23)c1,–,4.14 µM (active)
Cc1ccc(F)cc1NC(=O)CSc1nc(-c2cccs2)cc(C(F)(F)F)n1,–,11.7 µM (active)
COc1ccc(-c2ccc(CNc3ccc4[nH]c(=O)[nH]c4c3)o2)cc1Cl,-54.9,–
CCCCCn1c(=N)n(CC(O)COc2cccc(C)c2)c2ccccc21 (stereo not given),–,2.61 µM (active)
CCOc1ccc(-c2cc(C(=O)N3CCN(c4cccc(C(F)(F)F)c4)CC3)c3ccccc3n2)cc1,6.25,–
O=C(NCC1CCN(Cc2ccccc2F)CC1)Nc1ccc(F)c(Cl)c1,-11.3,–
O=C(Nc1ccccc1F)c1nc(S(=O)(=O)Cc2ccccc2F)ncc1Cl,–,2.33 µM (active)
O=C(CSCc1ccc(F)cc1)N1CCc2c([nH]c3ccccc23)C1c1ccc(Cl)cc1 (stereo not given),-19.1,–
CCc1ccc(NC(=O)C2CCCN(S(=O)(=O)c3c(C)noc3/C=C/N(C)C)C2)cc1 (stereo not given),-15.8,–
CCOc1ccc(-c2cc(NC(=O)c3ccc(C)cc3)c(C(=O)OC)s2)cc1,-3.56,–
Cc1ccccc1Cn1nnc2c(=O)[nH]c(C3CCN(C(=O)c4ccccc4Cl)CC3)nc21,-11.3,–
CCOc1ccc(-c2c(C)nn3c(C)c(C(=O)Nc4cccc(Cl)c4C)cnc23)cc1OCC,-10.9,–
COc1ccccc1CN1COc2ccc3c(oc(=O)c4ccccc43)c2C1,-13.4,–
